Test results taken from PubChem BioAssay (EPA / NIEHS).
Inconclusive results are not listed. Active and inactive are the calls of the source. How the source made its calls, unless noted: active means hit-call score of the fitted dose curve at least 0.9, where 1 is the maximum; inactive means score below 0.9.

Assays:
CD40, CD40 (gene 958) = experiment: BSK_SAg_CD40: BioMAP Diversity Plus: SAg Assay for CD40 Biomarker Activity (AID 2283088); conditions: primary human HUVEC with PBMC; actives raise or lower the signal
Outline: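 HUVEC/PBMC co-culture, 24 h post-dose; CD40 by ELISA, fluorescence intensity; bidirectional fit vs DMSO negative control.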

CD69, CD69 (gene 969) = experiment: BSK_SAg_CD69: BioMAP Diversity Plus: SAg Assay for CD69 Biomarker Activity (AID 2283089); conditions: primary human HUVEC with PBMC; actives raise or lower the signal;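 on AC50: cell surface CD69 protein quantified by ELISA with fluorescence detection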
Outline: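 Endothelial/PBMC co-culture; chemical added; 24 h incubation; CD69 ELISA with fluorescence detection; bidirectional fit vs DMSO.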

[1] = read-out: Monocyte Chemoattractant Protein-1 (MCP1), CCL2 (gene 6347); experiment: BSK_SAg_MCP1: BioMAP Diversity Plus: SAg Assay for Monocyte Chemoattractant Protein-1 (MCP1) Biomarker Activity (AID 2283090); conditions: primary human HUVEC with PBMC; actives raise or lower the signal
Outline: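 MCP-1 levels in the endothelial–PBMC SAg co-culture were quantified by ELISA at 24 h post-dosing; both increases and decreases versus DMSO scored. Cytotoxicity monitored by SRB total protein in parallel cultures.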

[2] = read-out: E-selectin (Homo sapiens) (UniProt P16581); experiment: BSK_SAg_Eselectin: BioMAP Diversity Plus: SAg Assay for Eselectin Biomarker Activity (AID 2283091); conditions: primary human HUVEC with PBMC; actives raise or lower the signal
Outline: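 E-selectin ELISA readout at 24 h post-dosing in human umbilical vein endothelial cell/PBMC co-culture; gain or loss of signal fitted relative to DMSO baseline.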

[3] = read-out: Monokine induced gamma interferon (MIG), CXCL9 (gene 4283); experiment: BSK_SAg_MIG: BioMAP Diversity Plus: SAg Assay for Monokine induced gamma interferon (MIG) Biomarker Activity (AID 2283092); conditions: primary human HUVEC with PBMC; actives raise or lower the signal
Outline: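 Measures CXCL9 protein by ELISA in a human vascular primary-cell co-culture (umbilical vein endothelium with PBMC) 24 h after chemical addition. Activity is scored up or down from the DMSO control.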

[4] = BSK_SAg_PBMCCytotoxicity: PBMC Cytotoxicity Assessment in the BioMAP Diversity Plus: SAg Assay (AID 2283093); conditions: primary human HUVEC with PBMC;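 further: PBMC viability measured as Alamar Blue reduction fluorescence at 546/580 nm; fitted both ways against DMSO so a hit may be loss or gain of signal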;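 on AC50: PBMC superantigen activated with SEB plus TSST-1 one hour after compound addition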
Outline: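 Human umbilical vein endothelial cells co-cultured with PBMC; PBMC (75,000/well) pre-treated with compound 1 h, then activated with SEB and TSST-1 (20 ng/mL final each) for 90 h. Alamar Blue added 6 h, fluorescence 546/580 nm; bidirectional fit versus DMSO.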

[5] = read-out: Interleukin-8 (IL8), CXCL8 (gene 3576); experiment: BSK_SAg_IL8: BioMAP Diversity Plus: SAg Assay for Interleukin-8 (IL8) Biomarker Activity (AID 2283094); conditions: primary human HUVEC with PBMC; actives raise or lower the signal
Outline: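 ELISA read-out of IL-8 in a primary human vascular co-culture (umbilical vein endothelium plus PBMC), taken 24 h after compound addition. Values derive from bidirectional fits against DMSO negative controls.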

[6] = BSK_SAg_Proliferation: Cell Proliferation Assessment in the BioMAP Diversity Plus: SAg Assay (AID 2283095); conditions: primary human HUVEC with PBMC;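 further: relative cell number as total protein by SRB absorbance in sub-confluent culture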
Outline: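 Cells (endothelium plus PBMC, human primary) were dosed with chemical, cultured 96 h, fixed in 10% TCA and stained with 0.1% SRB. Absorbance at 560 nm gave relative protein, fitted bidirectionally relative to DMSO.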

[7] = BSK_SAg_SRB: Viability Assessment in the BioMAP Diversity Plus: SAg Assay (AID 2283096); conditions: primary human HUVEC with PBMC;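 further: cells read one day after compound addition; hits may be either gain or loss of signal compared with DMSO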
Outline: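 Endothelial/PBMC primary human co-culture; compound 24 h; fix 10% TCA, stain 0.1% SRB, A560; protein content as cytotoxicity proxy; bidirectional curve fit, DMSO = baseline.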

[8] = biological target: human CYP19A1, CYP19A1 (gene 1588) (UniProt P11511); experiment: NVS_ADME_hCYP19A1: NovaScreen (NVS) CYP450-related Enzyme Activity (ADME) Assay for human CYP19A1 (AID 2283098; active means hit-call score of the fitted dose curve at least 0.9, where 1 is the maximum)
Outline: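 Cell-free enzyme assay with recombinant protein and a specific fluorogenic substrate, read by fluorescence intensity 0.5 h after dosing. Primary screen ran in duplicate at 10 uM; actives were retested in concentration series. Loss of signal versus acetonitrile baseline.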

Measured: AC50

E-selectin (Homo sapiens), sequence (P16581 whole entry, looked up): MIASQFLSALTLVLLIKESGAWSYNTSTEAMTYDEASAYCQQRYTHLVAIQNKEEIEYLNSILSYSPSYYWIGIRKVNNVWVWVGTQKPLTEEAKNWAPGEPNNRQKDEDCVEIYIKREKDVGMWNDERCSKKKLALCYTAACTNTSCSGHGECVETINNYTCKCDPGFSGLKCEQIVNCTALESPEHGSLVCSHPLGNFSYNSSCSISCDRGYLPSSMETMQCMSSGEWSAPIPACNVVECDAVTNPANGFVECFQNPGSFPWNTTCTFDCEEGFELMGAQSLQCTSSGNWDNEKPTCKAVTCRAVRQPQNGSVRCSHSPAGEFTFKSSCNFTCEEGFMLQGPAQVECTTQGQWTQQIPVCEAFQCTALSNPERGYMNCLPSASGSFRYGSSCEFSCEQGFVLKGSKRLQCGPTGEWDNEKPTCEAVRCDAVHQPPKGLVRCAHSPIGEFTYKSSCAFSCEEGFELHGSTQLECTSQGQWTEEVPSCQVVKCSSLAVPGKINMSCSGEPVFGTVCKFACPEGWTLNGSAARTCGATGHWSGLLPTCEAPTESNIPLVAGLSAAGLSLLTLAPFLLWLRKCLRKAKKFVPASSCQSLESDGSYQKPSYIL
human CYP19A1, CYP19A1 (gene 1588), sequence (P11511 whole entry, looked up): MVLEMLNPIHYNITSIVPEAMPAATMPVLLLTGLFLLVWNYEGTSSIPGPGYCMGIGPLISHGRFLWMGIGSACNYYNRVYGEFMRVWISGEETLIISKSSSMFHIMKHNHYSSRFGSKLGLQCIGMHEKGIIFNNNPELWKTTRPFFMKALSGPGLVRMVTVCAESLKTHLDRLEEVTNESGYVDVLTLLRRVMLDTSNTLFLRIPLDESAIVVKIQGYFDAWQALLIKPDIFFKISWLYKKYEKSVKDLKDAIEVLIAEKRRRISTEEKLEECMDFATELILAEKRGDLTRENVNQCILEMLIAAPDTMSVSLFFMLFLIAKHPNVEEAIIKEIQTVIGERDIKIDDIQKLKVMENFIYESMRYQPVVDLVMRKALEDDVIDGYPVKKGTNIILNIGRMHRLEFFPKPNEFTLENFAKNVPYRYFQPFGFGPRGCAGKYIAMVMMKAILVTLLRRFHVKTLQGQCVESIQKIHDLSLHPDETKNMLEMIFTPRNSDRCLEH

CN=C=S
active: CD40, CD40 (gene 958) 13.5 µM | [1] 20 µM | [2] 12 µM | [5] 11.7 µM | [6] 13.7 µM
inactive: CD69, CD69 (gene 969) | [3] | [4] | [7] | [8]

O=C(O)c1c(Cl)ccc2cc(Cl)cnc12
inactive: CD40, CD40 (gene 958) | CD69, CD69 (gene 969) | [1] | [2] | [3] | [4] | [5] | [6] | [7]

Nc1cnn(-c2ccccc2)c(=O)c1Cl
inactive: CD40, CD40 (gene 958) | CD69, CD69 (gene 969) | [1] | [2] | [3] | [4] | [5] | [6] | [7]

COC(=O)NS(=O)(=O)c1ccc(N)cc1
inactive: CD40, CD40 (gene 958) | CD69, CD69 (gene 969) | [1] | [2] | [3] | [4] | [5] | [6] | [7]

O=c1n(Cl)c(=O)n(Cl)c(=O)n1Cl
inactive: CD40, CD40 (gene 958) | CD69, CD69 (gene 969) | [2] | [3] | [4] | [5] | [6] | [7]
active: [1] 11.6 µM

Cc1ccc(N=CN(C)C=Nc2ccc(C)cc2C)c(C)c1
inactive: [5]
active: CD40, CD40 (gene 958) 31.9 µM | CD69, CD69 (gene 969) 31.5 µM | [1] 30.9 µM | [2] 26.5 µM | [3] 30.7 µM | [4] 34.9 µM | [6] 21.7 µM | [7] 33.2 µM

CCOc1nc(C(Cl)(Cl)Cl)ns1
inactive: CD40, CD40 (gene 958) | CD69, CD69 (gene 969) | [1] | [3] | [4] | [5] | [6] | [7]
active: [2] 13.3 µM

CN/C(=N\[N+](=O)[O-])NCc1cnc(Cl)s1
inactive: CD40, CD40 (gene 958) | CD69, CD69 (gene 969) | [1] | [2] | [3] | [4] | [5] | [6] | [7]

CS(=O)(=O)c1ccc(C(=O)C2C(=O)CCCC2=O)c([N+](=O)[O-])c1
inactive: CD40, CD40 (gene 958) | CD69, CD69 (gene 969) | [1] | [2] | [3] | [4] | [5] | [6] | [7]

N#Cc1c(Cl)cccc1Cl
inactive: CD40, CD40 (gene 958) | CD69, CD69 (gene 969) | [1] | [2] | [3] | [4] | [5] | [6] | [7]
